Source: PubChem (The Scripps Research Institute Molecular Screening Center)
M1 antag = human M1 muscarinic receptor antagonists, primary screen, CHO-K1 cells, Fluo-8 calcium fluorescence, 1536-well | 360,000 compounds, 1.3% hits | inhibition, % at 3 µM | Muscarinic acetylcholine receptor M1 (Homo sapiens), P11229 | AID 588852, 2011 | CHO-K1 hM1, ACh EC80 antagonist;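 active = percent inhibition above its own plate's cutoff, namely the mean of that plate's compound wells plus 3 SD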;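 note: peak over basal fluorescence ratio during 140 s after agonist addition; 0% = ACh EC80 plus DMSO and 100% = DMSO alone without agonist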
Target sequence (P11229 whole entry, looked up): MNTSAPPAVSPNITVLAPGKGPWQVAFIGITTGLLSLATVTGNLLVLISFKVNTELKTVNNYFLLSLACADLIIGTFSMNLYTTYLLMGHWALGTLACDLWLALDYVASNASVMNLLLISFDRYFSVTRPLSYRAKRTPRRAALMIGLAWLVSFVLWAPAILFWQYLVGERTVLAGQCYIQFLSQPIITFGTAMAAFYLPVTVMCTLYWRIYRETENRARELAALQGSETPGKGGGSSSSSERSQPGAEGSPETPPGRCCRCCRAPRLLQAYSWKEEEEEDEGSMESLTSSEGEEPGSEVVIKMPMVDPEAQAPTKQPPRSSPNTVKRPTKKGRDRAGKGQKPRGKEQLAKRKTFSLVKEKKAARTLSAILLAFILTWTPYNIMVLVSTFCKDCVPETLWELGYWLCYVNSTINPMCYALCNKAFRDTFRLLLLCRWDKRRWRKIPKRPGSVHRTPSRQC
M1 ag = human M1 muscarinic receptor agonists, primary screen, Fluo-8 calcium fluorescence, CHO-K1 cells, HTS; CHO-K1 hM1, agonist mode; 0% DMSO, 100% acetylcholine EC100; 360,000 compounds, 0.33% hits; Muscarinic acetylcholine receptor M1 (Homo sapiens), P11229; activation, % at 3 µM;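 active = activation above the run's mean compound activation plus 3 SD, cut at about 16% in these data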;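 note: peak over basal fluorescence ratio within a 140 s kinetic read after compound addition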
CHO-K1 Ca antag = nonselective inhibitor or artifact in parental CHO-K1 cells; inhibition, % at 3 µM; AID 602250; 360,000 compounds, 0.6% hits; ATP-induced calcium, Fluo-8 fluorescence;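 active = inhibition above a per-plate cutoff, the plate's mean sample inhibition plus 3 SD, cut at about 24% in these data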;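 note: 0% = DMSO plus EC80 ATP and 100% = DMSO alone without ATP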
M1 PAM = human M1 muscarinic receptor positive allosteric modulators, primary screen, CHO-K1 cells, Fluo-8 calcium fluorescence, 1536-well; AID 588819, 2011; CHO-K1 hM1, ACh EC20; 0% = ACh EC20, 100% = maximal ACh; activation, % at 3 µM; Muscarinic acetylcholine receptor M1 (Homo sapiens), P11229; 360,000 compounds, 0.088% hits; in the data active = activation above about 19%, passing the limit was not always enough
CHO-K1 Ca ag = counter-screen for M1 agonists: effect in parental CHO-K1 cells; Fluo-8 calcium fluorescence; scaled to maximal ATP response, vehicle zero; activation, % at 3 µM; 360,000 compounds, 0.48% hits; AID 602248, 2012; in the data active = activation above about 15%;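 note: untransfected CHO-K1 host cells lacking M1 receptor as counterscreen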
CHO-K1 Ca PAM = nonselective calcium activators in parental CHO-K1 cells, primary screen, counter-screen for M1 PAM project, cell-based, Fluo-8 calcium fluorescence, full deck, 1536-well; AID 602247, 2012; activation, % at 3 µM; ATP EC20; 0% at ATP EC20, 100% at ATP max; 360,000 compounds, 0.02% hits;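 active = activation above the run cutoff, the mean activation of all test compounds plus 3 SD, cut at about 40% in these data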;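 note: peak over basal fluorescence ratio in a 140 s read after ATP addition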
* hit, by the source's call. A selection: hits, their analogues and other compounds. The true share with any hit is near 2.3%.

Screening Cc1ccccc1C(=O)OC1CCN(C)CC1 returned M1 antag 35*, M1 ag -9, CHO-K1 Ca antag -3, M1 PAM -21, CHO-K1 Ca ag 3 and CHO-K1 Ca PAM 12.
CC(C)(C)OC(=O)N1CSC[C@H]1C(=O)NC[C@H](CC(=O)O)c1ccc(Cl)cc1 was read as M1 antag -19, M1 ag -2, CHO-K1 Ca antag -17, M1 PAM 6, CHO-K1 Ca ag 0 and CHO-K1 Ca PAM 10.
`Clc1cccc(OCCN2CCCC2)c1` gave M1 antag -9, M1 ag -9, CHO-K1 Ca antag 12, M1 PAM 0, CHO-K1 Ca ag 1 and CHO-K1 Ca PAM -17.
`CN(CC1CCCN(CCc2ccc(Cl)cc2)C1)C(=O)C(=O)c1ccco1` (centres undefined) gave M1 antag 44*, M1 ag -5, CHO-K1 Ca antag 0, M1 PAM -19, CHO-K1 Ca ag 0 and CHO-K1 Ca PAM -4.
`COCCNC(=O)c1ccc(CN2CCC(Cc3ccccc3)CC2)cc1` gave M1 antag 43*, M1 ag -9, CHO-K1 Ca antag -9, M1 PAM -25, CHO-K1 Ca ag 0 and CHO-K1 Ca PAM 10.
For NC(=O)NC(CC(=O)OCC(=O)Nc1nnc(-c2ccccc2)o1)c1ccc(Cl)cc1 (centres undefined) the results were M1 antag -16, M1 ag 1, CHO-K1 Ca antag -8, M1 PAM 11, CHO-K1 Ca ag 0 and CHO-K1 Ca PAM 17.
`COc1ccccc1C1CCN(Cc2ccc(C)cc2)CC1` gave M1 antag -9, M1 ag -5, CHO-K1 Ca antag -4, M1 PAM 3, CHO-K1 Ca ag 18* and CHO-K1 Ca PAM 18.
For CC(C)NC(=O)C1(C#N)C=C1c1ccccc1 (centres undefined) the results were CHO-K1 Ca antag -7, CHO-K1 Ca ag 1 and CHO-K1 Ca PAM 9.
COc1cccc(Oc2coc3c(CN4CCOCC4)c(O)ccc3c2=O)c1 was read as M1 antag 21, M1 ag -6, CHO-K1 Ca antag 28*, M1 PAM -4, CHO-K1 Ca ag 0 and CHO-K1 Ca PAM -2.
`O=C(COC(=O)c1ccc(F)cc1F)Nc1cc(S(=O)(=O)N2CCOCC2)ccc1Cl` gave M1 antag -11, M1 ag 0, CHO-K1 Ca antag 5, M1 PAM 0, CHO-K1 Ca ag 0 and CHO-K1 Ca PAM -12.
COc1ccc2cc(C(=O)N/N=C/c3sc4ccccc4c3O)ccc2c1 was read as M1 antag 15, M1 ag 33*, CHO-K1 Ca antag 9, M1 PAM -10, CHO-K1 Ca ag 9 and CHO-K1 Ca PAM 13.
For CC(=O)c1ccc(NS(=O)(=O)c2ccc(C)cc2)cc1 the results were M1 antag -12, M1 ag -3, CHO-K1 Ca antag 27*, M1 PAM -4, CHO-K1 Ca ag 0 and CHO-K1 Ca PAM -6.
For Cc1nc(SCC(=O)NC2CCS(=O)(=O)C2)c2c3c(sc2n1)CCCC3 (centres undefined) the results were M1 antag 26*, M1 ag -1, CHO-K1 Ca antag 12, M1 PAM -11, CHO-K1 Ca ag 0 and CHO-K1 Ca PAM -28.
COc1cccc(-c2cccc(NC(=O)C3CCN(CCCn4cccn4)CC3)c2)c1 was read as M1 antag -6, M1 ag -10, CHO-K1 Ca antag -10, M1 PAM 1, CHO-K1 Ca ag 0 and CHO-K1 Ca PAM 16.
Screening O=c1[nH]c2cc(Cl)c(Cl)cc2o1 returned M1 antag -15, M1 ag 5, CHO-K1 Ca antag -5, M1 PAM 7, CHO-K1 Ca ag 4 and CHO-K1 Ca PAM 5.
For Cc1ccccc1Oc1ccc2c(c1)[C@@H]1C[C@H](N(C)C(=O)NC3CCCCC3)[C@H]([C@H](C)O)C(=O)N1CC2 the results were M1 antag -11, M1 ag -5, CHO-K1 Ca antag -10, M1 PAM 5, CHO-K1 Ca ag 0 and CHO-K1 Ca PAM 15.
`Cc1ccc2cc(C#N)c(SCC(=O)NNC(=O)Cc3ccccc3)nc2c1` gave M1 antag -3, M1 ag 3, CHO-K1 Ca antag 25*, M1 PAM 14, CHO-K1 Ca ag 0 and CHO-K1 Ca PAM -16.
For Nc1nc(=O)n(C2CCC(CO)O2)cc1F (centres undefined) the results were CHO-K1 Ca antag -16, CHO-K1 Ca ag 2 and CHO-K1 Ca PAM 14.
For O=C(COC(=O)CNC(=O)c1ccccc1)Nc1nc(-c2ccccc2)cs1 the results were M1 antag -2, M1 ag -5, CHO-K1 Ca antag -5, M1 PAM -1, CHO-K1 Ca ag 4 and CHO-K1 Ca PAM 10.
For COCCNC(=O)C1(C)CCCN(C(=O)c2ccccc2F)C1 (centres undefined) the results were M1 antag -21, M1 ag 0, CHO-K1 Ca antag -10, M1 PAM 12, CHO-K1 Ca ag 0 and CHO-K1 Ca PAM 22.
`Cc1ccc(Cn2c(CN(C)Cc3ccccc3)nc3c2c(=O)n(C)c(=O)n3C)cc1` gave M1 antag 7, M1 ag 16*, CHO-K1 Ca antag -4, M1 PAM 1, CHO-K1 Ca ag 5 and CHO-K1 Ca PAM 17.
Cc1nc2sccn2c(=O)c1S(=O)(=O)N1CCN(c2ccccc2F)CC1 was read as M1 antag 19, M1 ag -2, CHO-K1 Ca antag 7, M1 PAM -13, CHO-K1 Ca ag 5 and CHO-K1 Ca PAM 5.
For CC1CCC(C(C)C)C(OC(=O)Cn2c(-c3ccc(Br)cc3)[n+](C)c3ccccc32)C1 (centres undefined) the results were M1 antag 23*, M1 ag -16, CHO-K1 Ca antag 7, M1 PAM -29, CHO-K1 Ca ag 3 and CHO-K1 Ca PAM 20.
`COc1cc(S(=O)(=O)N(Cc2cccs2)CC2CCCO2)ccc1-n1cnnn1` (centres undefined) gave M1 antag -2, M1 ag -11, CHO-K1 Ca antag 1, M1 PAM -1, CHO-K1 Ca ag 1 and CHO-K1 Ca PAM 4.
For C=CCN1C(=O)S/C(=C/c2ccc(Sc3nc4ccccc4[nH]3)o2)C1=O the results were M1 antag 18, M1 ag -3, CHO-K1 Ca antag 26*, M1 PAM -14, CHO-K1 Ca ag 11 and CHO-K1 Ca PAM -14.
